Source: PubChem (National Center for Advancing Translational Sciences (NCATS))
An excerpt weighted towards active compounds, which were near 8.7% of everything screened.
Pf growth 48h: Primary qHTS for delayed death inhibitors of the malarial parasite plastid, 48 hour incubation; 310,000 compounds, 5.9% hits; Potency, µM (highest dose often 28.7 µM), hits mostly inhibitors; P. falciparum luciferase growth in erythrocytes, 48 h
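Parasite viability was followed by luminescence of a genomically integrated firefly luciferase. Cultures held 0.1% parasitemia at 2% hematocrit (final), incubated under 5% CO2 at 37 C.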
AMA1 RON2 block: qHTS for Inhibitors of AMA1-RON; Towards Development of Antimalarial Drug Lead: Primary Screen; AlphaScreen AMA1-biotinylated RON2 peptide binding; AID 720542, 2013; 360,000 compounds, 0.2% hits; Plasmodium falciparum AMA1 (3D7) - RON2 peptide interaction; Potency, µM (doses to about 58.2 µM), most hits filed as inhibitors; further: nearly all actives have a fitted effect of over 45% in size
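AMA1 (3D7) with his tag at 25 nM final met compounds first, then biotinylated RON2 peptide at 25 nM; detection used donor plus acceptor beads, 10 µg/mL apiece, read by AlphaScreen after 30 min at room temperature.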
Pf growth 96h: Primary qHTS for delayed death inhibitors of the malarial parasite plastid, 96 hour incubation | P. falciparum luciferase reporter growth, 96 h | Potency, µM (doses to about 28.7 µM), most hits filed as inhibitors | 320,000 compounds, 6.9% hits
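P. falciparum expressing integrated firefly luciferase, in erythrocytes at 2% hematocrit, 0.05% parasitemia, incubated with compounds 96 h at 37 C, 5% CO2. Growth inhibition read as loss of luminescence; two-generation exposure targets delayed-death apicoplast inhibitors.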
VACV mCherry inh: qHTS for Stage-Specific Inhibitors of Vaccinia Orthopoxvirus: mCherry Reporter Primary qHTS. Vaccinia virus mCherry reporter infection, fluorescence. Potency, µM (top dose mostly 36.5 µM), hits mostly inhibitors. 310,000 compounds, 0.63% hits. AID 720579, 2013; calls by dose curve; tested in A549 cells; further: nearly all actives have a fitted effect of over 35% in size
VACV Venus inh: qHTS for Stage-Specific Inhibitors of Vaccinia Orthopoxvirus: Venus Reporter Primary qHTS; Vaccinia virus Venus reporter expression, fluorescence; Potency, µM (highest dose often 36.5 µM), most hits filed as inhibitors; 330,000 compounds, 0.46% hits; AID 720580, 2013; calls by dose curve; tested in A549 cells; further: nearly all actives have a fitted effect of over 30% in size
Large screens that a line does not name were inactive. Unless noted, the call rests on the fitted dose curve; in most records, active means well fitted curve in the direction sought with a large enough effect; inconclusive means small, poorly fitted or top-dose-only effect, or another doubt; inactive means no such curve, though single readings can be large; an effect the other way counts as inactive or inconclusive.

CCc1ccc(Nc2cc(C(=O)NCCCN3CCOCC3)c3ccccc3n2)cc1	Pf growth 96h 5.2µM, VACV mCherry inh inconclusive (no result: Pf growth 48h)
Nc1nc2c(c(=O)[nH]1)CN(Cc1ccccc1)CC2	none
COc1ccc(NC(=O)c2sc3nc(N4CCCC4)c4c(c3c2N)CC(C)(C)OC4)cc1	Pf growth 48h 13µM, Pf growth 96h 12µM (no result: VACV mCherry inh, VACV Venus inh)
CCN(CC)S(=O)(=O)c1ccc(N2CCOCC2)c(NC(=O)c2cccc3ccccc23)c1	Pf growth 48h inconclusive, Pf growth 96h inconclusive
Fc1cccc(-c2cc3nc(-c4ccccc4)cc(N4CCC5(CC4)OCCO5)n3n2)c1	Pf growth 48h 8.3µM (no result: VACV mCherry inh)
O=C1CS/C(=N/N=C2C3CC4CC(C3)CC2C4)N1	Pf growth 96h 13.1µM
O=C(CSc1nccn1-c1ccc(Cl)cc1)Nc1cccc2ccccc12	none (no result: Pf growth 48h, AMA1 RON2 block, Pf growth 96h)
CC(C)CNC(=O)CN(c1ccccc1)S(=O)(=O)c1ccccc1[N+](=O)[O-]	Pf growth 48h inconclusive, Pf growth 96h 5.86µM
COc1ccc(C(=O)COC(=O)CCn2nnc(-c3cccc(O)c3OC)n2)cc1	Pf growth 96h 12µM
COc1ccccc1N1CCN(C(=O)C2CCCCN2S(=O)(=O)c2ccc(C)cc2)CC1 (stereo unspecified)	Pf growth 48h inconclusive (no result: VACV mCherry inh, VACV Venus inh)
CCOC(=O)c1cnc2ccc(C)cc2c1Nc1ccc(N2CCOCC2)cc1	Pf growth 48h inconclusive, AMA1 RON2 block 14.1µM, Pf growth 96h 10.4µM, VACV mCherry inh inconclusive
CCOC(=O)C1CCN(CC(=O)Nc2c(C(=O)OC)[nH]c3ccc(Cl)cc23)CC1	Pf growth 48h 13µM, Pf growth 96h inconclusive
CCOc1cc(CNc2ccc3c(c2)OCCO3)cc(Br)c1OCC	Pf growth 48h 1.9µM, AMA1 RON2 block inconclusive, Pf growth 96h 2.1µM, VACV mCherry inh inconclusive, VACV Venus inh inconclusive
CCSCc1nnc(SCC(=O)Nc2ccc(F)cc2)n1CC	Pf growth 96h 12µM
CCN(CC)c1ccc(C(=O)OCC(=O)Nc2ccccc2-c2ccccc2)cc1	Pf growth 48h inconclusive, Pf growth 96h 10µM (no result: VACV mCherry inh, VACV Venus inh)
CCCCNC(=O)C1CCN(S(=O)(=O)c2cc(Br)cc3c2N(C(=O)CC)CC3)CC1	none (no result: Pf growth 48h, AMA1 RON2 block, Pf growth 96h)
Cc1cccnc1NC(=O)c1ccc2c(c1)OCO2	none
Cc1cnc(NC(=O)c2ccc(-c3ccc([N+](=O)[O-])cc3)o2)s1	Pf growth 48h inconclusive, Pf growth 96h 6.57µM (no result: VACV mCherry inh, VACV Venus inh)
Cc1c(C(=O)OCC2CCCCC2)[nH]c2c1C(=O)CC(c1ccccc1Cl)C2 (stereo unspecified)	none (no result: Pf growth 48h, AMA1 RON2 block, Pf growth 96h)
CC(=O)Nc1ccc(S(=O)(=O)Oc2cccc(N3C(=O)C4CCCCC4C3=O)c2)cc1 (stereo unspecified)	Pf growth 48h 13µM (no result: VACV mCherry inh, VACV Venus inh)
NC(=O)CCCn1c(C(=O)c2ccc(Cl)cc2)c2ccc(C(F)(F)F)cc2[n+]1[O-]	Pf growth 48h inconclusive, Pf growth 96h inconclusive
O=C(Nc1ccccc1Cl)c1sc2cccc(Cl)c2c1Cl	none (no result: Pf growth 48h, AMA1 RON2 block, Pf growth 96h)
COc1ccc(OC)c(NC(=O)CCc2c(C)nc3c(c(C)nn3C(C)(C)C)c2C)c1	none (no result: Pf growth 48h, AMA1 RON2 block, Pf growth 96h)
Cc1ccnc2ccc3ccccc3c12	none (no result: Pf growth 48h, AMA1 RON2 block, Pf growth 96h)
OCC1(CCOc2ccccc2)CCN(Cc2ccc(OC(F)F)cc2)CC1	Pf growth 96h 10µM
CC(=O)Nc1ccccc1-c1nc2ccccc2n(CC(=O)Nc2cccc(C)c2C)c1=O	none (no result: Pf growth 48h, AMA1 RON2 block, Pf growth 96h)
Cc1cc(CNCc2cn(C)nc2-c2ccc(Oc3ccccc3)cc2)on1	Pf growth 48h inconclusive, Pf growth 96h 12µM, VACV mCherry inh inconclusive
O=C(CCc1nnc2n(Cc3ccc(Cl)cc3)c(=O)c3ccccc3n12)N1CCN(c2ccccn2)CC1	Pf growth 48h inconclusive, Pf growth 96h inconclusive
COc1ccc(N2CCN(C(=O)CSc3ncnc4c3cnn4-c3ccccc3C)CC2)cc1	Pf growth 96h 6.57µM (no result: VACV mCherry inh)
COc1ccc(NC(=O)CN2CCN(c3nc(-c4cccc(OC)c4)cs3)CC2)cc1	Pf growth 48h 8.3µM
COc1cc2cncc(Cc3ccc(Cl)cc3)c2cc1OC	Pf growth 48h 8.28µM, Pf growth 96h inconclusive (no result: VACV mCherry inh, VACV Venus inh)
COC(=O)/C(=N/Nc1cccc(C)c1)N1CCCc2ccccc21	none
COc1ccc(C(=O)Nc2ccc(C(=O)N3CCC(C)CC3)cc2)cc1OC	Pf growth 48h inconclusive, Pf growth 96h 2.6µM
CN1/C(=C\C(=O)CSc2cccc[n+]2[O-])C(C)(C)c2ccccc21	Pf growth 96h 3.3µM
COc1ccc(C)cc1NC(=O)C1CCN(S(=O)(=O)Cc2ccccc2)CC1	none (no result: Pf growth 48h, AMA1 RON2 block, Pf growth 96h)
COc1cc(C(CC(=O)N2CCCC2)c2c(OC)cc(OC)c3c(-c4ccccc4)cc(=O)oc23)cc(OC)c1OC (stereo unspecified)	Pf growth 48h 5.22µM, Pf growth 96h 3.7µM
Cc1ccc(SCC(=O)Nc2cc(S(=O)(=O)N3CCCCC3)ccc2C)cc1	VACV mCherry inh inconclusive (no result: Pf growth 48h, Pf growth 96h)
COc1cc(-c2cc(-c3ccc(O)cc3)nc(N)c2C#N)ccc1O	Pf growth 48h inconclusive, Pf growth 96h 5.9µM, VACV Venus inh inconclusive
CCSc1ccc([C@@H]2[C@@H]3C(=O)N(CC)C(=O)[C@@H]3[C@]3(C(=O)OC)CCCCN23)cc1OC	Pf growth 48h 13.1µM, Pf growth 96h inconclusive
CCC(C(=O)NCc1ccco1)n1nc(C)c2c(C)n(-c3ccccc3)nc2c1=O (stereo unspecified)	Pf growth 96h 14.7µM
CC(C)(C#CC(=O)O)OOC(c1ccccc1)(c1ccccc1)c1ccccc1	Pf growth 48h 12µM, Pf growth 96h 8.3µM (no result: VACV mCherry inh, VACV Venus inh)
COc1cccc(N2CCN(C(=O)Cn3cnc4onc(-c5ccc(F)cc5)c4c3=O)CC2)c1	none (no result: Pf growth 48h, AMA1 RON2 block, Pf growth 96h)
COc1ccc(CNC(=O)CCn2nc(C)c3c(C)n(-c4ccccc4)nc3c2=O)cc1OC	none (no result: Pf growth 48h, AMA1 RON2 block, Pf growth 96h)
COc1cc2nc(CN(C)Cc3ccc(Cl)cc3)[nH]c(=O)c2cc1OC	Pf growth 96h inconclusive
O=C(COc1ccccc1-c1ccccc1)N/N=C/c1ccncc1	Pf growth 48h inconclusive, Pf growth 96h inconclusive
CN1CCc2nc3sc(C(=O)Nc4ccccc4C(F)(F)F)c(N)c3cc2C1	none (no result: Pf growth 48h, AMA1 RON2 block, Pf growth 96h)
OCC1(CCOc2ccccc2)CCN(Cc2ccc3c(c2)OCCO3)CC1	Pf growth 96h 12µM (no result: VACV mCherry inh, VACV Venus inh)
Clc1ccc(C(c2nnnn2C2CCCCC2)N(Cc2cccnc2)Cc2ccco2)cc1 (stereo unspecified)	Pf growth 48h inconclusive, Pf growth 96h inconclusive (no result: VACV mCherry inh)
